Experimental data reported in ChEMBL document CHEMBL4888484, “Replenishing the malaria drug discovery pipeline: Screening and hit evaluation of the MMV Hit Generation Library 1 (HGL1) against asexual blood stage Plasmodium falciparum ,using a nano luciferase reporter read-out” (2022).
Several values for one entry are separate records, joined by “and”; a condition that tells them apart may be missing. Equal values may be shown once. In all, about 4,800 compounds went through this assay and about 420 (8.8%) showed an effect of 50% or more. The sample holds strong results, similar compounds and a random draw of the others, so the mix is not that of the screen.

Tested on: Plasmodium falciparum
Test: Confirmatory screen in NF54 nanoGlo assay, in single point, at 2uM, 72h
Type: functional, Erythrocyte
Conditions: timepoint 72 hour

SMILES	% Inhibition	% Inhibition (2 µM)
O=C(Nc1ccn(Cc2cccnc2)n1)c1ccc(-c2ccccc2F)o1	-2%	–
COc1cc(C(=O)Nc2[nH]c(=O)ncc2F)ccc1Cl	81%	–
CC(C)Cn1c(C(F)(F)F)cnc1N	3%	–
CCc1cc(C(=O)N2CCCCCC2)c2c(C3CC3)nn(-c3ccc(F)cc3)c2n1	0%	–
Cc1cc(C(=O)N[C@@H](C)CO)c(C)n1-c1nccs1	-19%	–
Oc1ccc([C@@H](c2cn(-c3nc(-c4ccc(Cl)cc4)cs3)nc2-c2ccccc2)c2c(-c3ccccc3)nn(-c3nc(-c4ccc(Cl)cc4)cs3)c2O)cc1	6%	–
CC(C)OC(=O)N(CCOC(=O)Nc1cccc(Cl)c1)CCOC(=O)Nc1cccc(Cl)c1	-15%	–
O=C([C@H]1CC(=O)N(c2ccc(F)c(Cl)c2)C1)N1CCN(C(c2ccccc2)c2ccccc2)CC1	-3%	–
CC(=O)N[C@H]1[C@H](c2ccccc2)N(CCCc2ccccc2)CC[C@@]1(C)O	1%	–
Cc1ccc(Cn2cnc(NC(=O)CCn3c(=O)cc(C(F)F)c4cn(C)nc43)n2)cc1	-8%	–
Clc1ccccc1-c1c[nH]c([C@@H]2CCCN2)n1	5%	–
Cc1noc2nc(C3CC3)cc(C(=O)N3CCC[C@H](C)CC3)c12	-11%	–
CC(=O)N(CC[C@]1(Cc2ccccc2Cl)CCOC(C)(C)C1)Cc1ccc(F)cc1	0%	–
CCN1CCN(C2CCN(c3ncc(F)c(OC)n3)CC2)CC1	48%	–
COc1ccc(CCNc2nc(-c3ccc(OC)cc3F)c3c(N)n(-c4ccc(Cl)cc4)nc3n2)cc1	59%	–
COc1cccc(C(=O)N2CCCO[C@H](C(C)C)C2)c1	-9%	–
Cc1cc(C)n2cc(COC(=O)Cn3c(C)cc4ccccc43)nc2n1	-2%	–
CC(C)NC(=O)C(=O)Nc1nccs1	-14%	–
CC(O)CC(C)(C)CNC1CCCc2occc21 (stereo unspecified)	-12%	–
COc1ccc(C2=NN(C(C#N)c3cccc(OC)c3O)C(c3ccccc3)C2)cc1 (stereo unspecified)	4%	–
CC(C)(C)OC(=O)N1CCCC(C(O)C(F)(F)F)C1 (stereo unspecified)	6%	–
Cc1nc(N2CCC(C)CC2)ncc1-c1cc(=O)[nH]c(Nc2ccccc2)n1	-16%	–

SMILES	% Inhibition	% Inhibition (2 µM)
Cc1ccc(NC(=O)c2cn(CC3(O)CCN(Cc4ccccc4)CC3)nn2)c(C)c1	1%	–
Cc1c(S(=O)(=O)N2CCC[C@H](C(=O)NC3CC3)C2)cnn1C	-4%	–
COc1cc(CNCCN2CCOCC2)ccc1OCc1ccc(C)cc1	-1%	–
CC1CC1NC(=O)C(NS(C)(=O)=O)C(C)(C)C (stereo unspecified)	8%	–
Cc1ccc(NC(=O)NC(=O)Cn2ccc(=O)c3sccc32)cc1C	0%	–
CC(C)N(CCCNC(=O)c1cnn2c3c(cnc12)CCCCCC3)Cc1ccccc1	0%	–
CC12CN(S(=O)(=O)c3ccc4c(c3)OCCO4)C3(C(=O)OCc4ccccc4)CC1CCC23C (stereo unspecified)	59%	–
CNC(=O)c1cc(NS(=O)(=O)N2CCCCCC2)ccc1F	-8%	–
c1csc(-c2noc(Cc3c[nH]c4ccccc34)n2)c1	21%	–
COc1ccccc1C(=O)NC1=NN2C(=NC(c3ccc(Cl)cc3)=C[C@H]2c2ccc(Cl)cc2)N1	94%	–
OCCNCc1c(Cl)cccc1Cl	-1%	–
Cc1nccn1-c1cc(CNC(=O)[C@H]2CCCN(S(=O)(=O)c3cccs3)C2)ccn1	2%	–
C[C@@H](C(=O)Nc1cccc2ccccc12)c1ccc(-c2ccccc2)c(F)c1	-11%	–
O=C1CCCc2nc3[nH]n(-c4ccccc4)c(=O)c3cc21	8%	–
Cc1ccc(NC(=O)c2c(C)nc3sc(C(=O)NCc4ccccc4)c(N)c3c2-c2cccs2)c(C)c1	2%	–
CN(Cc1cccnc1)c1ccc(S(=O)(=O)C(F)F)cc1	-5%	–
COc1cccc(C2=NS(=O)(=O)N(C)C(C(=O)N3CCC(C(N)=O)CC3)=C2)c1	20%	–
CCc1nc2c(C(=O)N3CCOc4c(C)cc(C)cc43)ccnc2[nH]1	72%	–
Cn1cc(C(C(=O)O[C@@H]2C[C@@H]3CC[C@@]2(C)C3(C)C)c2cn(C)c3ccccc23)c2ccccc21	0%	–
Cc1ccc(C)c(S(=O)(=O)NCCNc2ccc(Nc3ccncc3)nn2)c1	28%	–
CC1(C)Oc2ccc(NC(=O)COc3ccccc3)cc2NC1=O	11%	–
Clc1ccc(-c2onc3c2CCCC3)cc1	2%	–

SMILES	% Inhibition	% Inhibition (2 µM)
Oc1cc(OCc2ccccc2F)ccc1-c1[nH]ncc1-c1ccccc1	75%	–
Cc1nc2c(-c3ccco3)nc(=O)n(CC(=O)Nc3cccc4ccccc34)c2s1	-8%	–
Cn1n[n+](CCCCC(Cl)(Cl)Cl)c2ccccc21	53%	–
O=C(c1ccccc1OCC1CC1)N1CC(O)C1	-5%	–
CC1(C)C2OCCCC2C1(N)C(=O)Nc1cn[nH]c1 (stereo unspecified)	4%	–
COC(=O)C1NS(=O)(=O)c2ccc(Cl)cc2C1(O)c1ccccc1F (stereo unspecified)	-5%	–
Cc1cc(OC[C@@H](O)CNC(C)(C)CC(C)(C)C)cc(C)c1Cl	67%	–
CC(C(=O)Nc1cc(F)ccc1F)N1CCCC(c2nncn2C(C)C)C1 (stereo unspecified)	-3%	–
CC1CCCC(C)N1C(=O)CN(C)c1cccc2cccnc12 (stereo unspecified)	-7%	–
COc1ccccc1-n1cnc2cc(C(=O)N3CCCC3)ccc2c1=O	-4%	–
O=C(N[C@@H]1CN(Cc2ccccn2)CCC[C@H]1O)c1ccc(OCc2ccccc2)cc1	30%	–
COc1cc(=O)[nH]cc1Br	-3%	–
Cc1nn(C)c(Cl)c1NC(=O)OCc1ccc(F)cc1	-4%	–
Cc1cccc(NC(=O)[C@@H](C#N)C(=O)C2CCC2)c1	0%	–
c1cc([C@@H]2CCCCN2c2nc(C3CC3)ns2)n[nH]1	2%	–
Cc1cc(C(=O)N[C@@H](C)c2nc(-c3cccnc3)cs2)cc(O)n1	53%	–
COc1cccc(-c2nc(C)c(C(=O)Nc3n[nH]c(CC(C)C)n3)s2)c1	–	78% and 70%
Cc1cc2nc(C)c(=O)n(Cc3ccc(C(=O)NCCN4CCCC[C@@H]4C)cc3)c2cc1C	17%	–
CCS(=O)(=O)Nc1cc2c(C(C)=O)c(C)oc2cc1C	4%	–
Cc1ccc(Oc2ccccc2CNC(=O)[C@@H]2CCC(=O)N2)cc1	-6%	–
CN(c1ccc(Br)cc1)S(=O)(=O)c1ccc2c(c1)CCN2C(=O)C1CCC1	-7%	–
O=S(=O)(Nc1cccc2cccnc12)c1cccs1	60%	–
